Measurements: PubChem BioAssay (Tox21)
Several values for one entry are separate records, joined by “and”; a condition that tells them apart may be missing. Equal values may be shown once. Inconclusive results are not listed. More than one record can exist for a structure, and the calls need not agree. Activity calls are given as the source filed them. Unless noted, calls follow the shape of the dose curve; as a rule, active = well fitted curve in the direction sought with a large enough effect in the repeat runs; inconclusive = weak or mixed curves; inactive = no such curve, though single readings can be large; an effect the other way counts as inactive or inconclusive.

How the values were obtained:
[1] = qHTS assay to identify small molecule antagonists of the thyroid receptor (TR) signaling pathway - cell viability counter screen (AID 743064); also: nearly all actives have a fitted effect of over 50% in size
How it was run: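 GH3.TRE-Luc rat pituitary cells carrying a TRE-luciferase reporter were treated with compound plus 1 nM T3 (final) for 23.5 h at 37 °C. Viability was then read in the same wells by CellTiter-Fluor fluorescence after a further 30 min.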

[2] = qHTS assay to identify small molecule antagonists of the thyroid receptor (TR) signaling pathway (AID 743065); also: series mostly up to about 70 µM; nearly all actives have a fitted effect of over 55% in size
How it was run: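 GH3.TRE-Luc rat pituitary cells (two TREs driving luciferase) were dosed with compound, then stimulated with 1 nM T3 (final) for 23.5 h at 37 C. ONE-Glo luminescence was the read-out, with CellTiter-Fluor fluorescence as the cytotoxicity counter-screen.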

[3] = test system: thyroid hormone receptor (rat, GH3 cells); experiment: qHTS assay to identify small molecule agonists of the thyroid receptor (TR) signaling pathway (AID 743066; calls by dose curve)
[4] = qHTS assay to identify small molecule antagonists of the estrogen receptor alpha (ER-alpha) signaling pathway - cell viability counter screen (AID 743074; calls by dose curve; also: nearly all actives have a fitted effect of over 45% in size)
[5] = qHTS assay to identify small molecule antagonists of the estrogen receptor alpha (ER-alpha) signaling pathway using the BG1 cell line - cell viability counter screen (AID 743081);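 also: compound given together with 17beta-estradiol as the ER stimulus; series mostly up to about 70 µM; nearly all actives have a fitted effect of over 45% in size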
Aromatase (Homo sapiens) = Aromatase (Homo sapiens) (UniProt P11511); experiment: qHTS assay to identify aromatase inhibitors (AID 743083); also: series mostly up to about 70 µM; nearly all actives have a fitted effect of over 55% in size
Chain of Aromatase (Homo sapiens) (P11511 whole entry, looked up): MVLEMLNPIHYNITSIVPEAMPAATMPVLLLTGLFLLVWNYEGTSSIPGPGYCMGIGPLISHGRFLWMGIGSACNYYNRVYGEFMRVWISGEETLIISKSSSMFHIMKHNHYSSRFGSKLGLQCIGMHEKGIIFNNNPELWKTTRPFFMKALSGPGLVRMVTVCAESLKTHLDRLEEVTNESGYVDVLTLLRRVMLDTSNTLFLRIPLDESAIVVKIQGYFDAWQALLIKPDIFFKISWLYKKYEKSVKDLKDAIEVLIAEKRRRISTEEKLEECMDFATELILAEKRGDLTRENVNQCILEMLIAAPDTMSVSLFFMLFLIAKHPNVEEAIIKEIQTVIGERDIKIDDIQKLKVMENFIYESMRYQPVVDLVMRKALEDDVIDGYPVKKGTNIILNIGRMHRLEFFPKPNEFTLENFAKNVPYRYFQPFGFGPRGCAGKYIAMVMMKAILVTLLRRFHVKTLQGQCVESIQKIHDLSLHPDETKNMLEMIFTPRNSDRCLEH

[6] = qHTS assay to identify aromatase inhibitors - cell viability counter screen (AID 743084);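 also: cells stimulated with testosterone during compound exposure; nearly all actives have a fitted effect of over 55% in size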; also: potency is read from the fitted curve at half-maximal effect
[7] = qHTS assay to identify small molecule that activate the aryl hydrocarbon receptor (AhR) signaling pathway - cell viability counter screen (AID 743086);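 also: HepG2 liver cells carrying the AhR DRE luciferase reporter; series mostly up to about 70 µM; nearly all actives have a fitted effect of over 45% in size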
How it was run: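 HepG2-AhR-luc (HG2L7.5c1) cells, 4000/well, treated 24 h at 37 C with compound; viability measured as CellTiter-Fluor fluorescence after 30 min in the same wells as the luciferase read.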

[8] = target: Peroxisome proliferator-activated receptor gamma (Homo sapiens) (UniProt P37231); experiment: qHTS assay to identify small molecule agonists of the peroxisome proliferator-activated receptor gamma (PPARg) signaling pathway (AID 743094; active = well fitted activation curve with a large enough effect in the signal ratio in the repeat runs, not every such curve was filed as active; the % refers to the signal ratio)
Chain of Peroxisome proliferator-activated receptor gamma (Homo sapiens) (P37231 whole entry, looked up): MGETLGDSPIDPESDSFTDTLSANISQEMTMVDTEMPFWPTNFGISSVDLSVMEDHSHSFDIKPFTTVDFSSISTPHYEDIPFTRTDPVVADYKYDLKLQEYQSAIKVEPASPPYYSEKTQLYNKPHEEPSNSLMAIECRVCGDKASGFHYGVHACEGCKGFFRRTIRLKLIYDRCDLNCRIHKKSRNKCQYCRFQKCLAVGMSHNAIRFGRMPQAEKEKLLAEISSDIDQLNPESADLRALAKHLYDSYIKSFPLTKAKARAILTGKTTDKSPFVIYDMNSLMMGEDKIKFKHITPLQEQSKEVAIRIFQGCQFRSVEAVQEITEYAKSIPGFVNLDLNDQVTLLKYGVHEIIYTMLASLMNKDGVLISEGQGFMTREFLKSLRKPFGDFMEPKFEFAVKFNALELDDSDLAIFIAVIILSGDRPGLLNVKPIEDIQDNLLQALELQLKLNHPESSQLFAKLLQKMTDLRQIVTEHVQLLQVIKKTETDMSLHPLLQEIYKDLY
How it was run: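 Fluorescence-based beta-lactamase readout in HEK293H PPARg UAS-bla cells after 17 h compound exposure (37C) and 1 h B/G FRET substrate incubation at room temperature.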

[9] = target: Peroxisome proliferator-activated receptor gamma (Homo sapiens) (UniProt P37231); experiment: qHTS assay to identify small molecule antagonists of the peroxisome proliferator-activated receptor gamma (PPARg) signaling pathway (AID 743191; calls by dose curve; also: series mostly up to about 63 µM; nearly all actives have a fitted effect of over 30% in size)
How it was run: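 GeneBLAzer PPARg UAS-bla HEK293H cells, 5 h post-plating, exposed to compounds 17 h at 37C. LiveBLAzer B/G FRET substrate added for 1 h at room temperature; beta-lactamase reporter read by fluorescence intensity.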

[10] = qHTS assay to identify small molecule antagonists of the peroxisome proliferator-activated receptor gamma (PPARg) signaling pathway - cell viability counter screen (AID 743194); also: nearly all actives have a fitted effect of over 55% in size
How it was run: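 Cytotoxicity counter screen in PPARg-bla HEK293H cells, same wells as reporter assay. Compounds plus 50 nM rosiglitazone (final) for 17 h at 37 C, then viability read by CellTiter-Glo luminescence.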

[11] = qHTS assay for small molecule agonists of the antioxidant response element (ARE) signaling pathway (AID 743202; active = well fitted activation curve with a large enough effect in the signal ratio in the repeat runs, not every such curve was filed as active; the % refers to the signal ratio; also: potency is read from the fitted curve at half-maximal effect)
How it was run: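 HepG2 ARE-bla cells; 16 h treatment at 37 C; FRET-based beta-lactamase fluorescence read after 2 h substrate incubation at room temperature.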

[12] = qHTS assay for small molecule agonists of the antioxidant response element (ARE) signaling pathway - cell viability counter screen (AID 743203; calls by dose curve; also: nearly all actives have a fitted effect of over 55% in size)
How it was run: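 Parallel cytotoxicity read-out for the ARE-bla screen: HepG2 reporter cells, 16 hrs with compounds, then CellTiter-Glo luminescence.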

[13] = qHTS assay for small molecule activators of the heat shock response signaling pathway - cell viability counter screen (AID 743209); also: nearly all actives have a fitted effect of over 50% in size
How it was run: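 To flag cytotoxic compounds, HSE-bla HeLa cells plated at 1500 cells/well were dosed for 5 h at 37 C, followed by the reporter FRET read and then CellTiter-Glo, with luminescence recorded 30 min after reagent addition.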

[14] = qHTS assay for small molecule activators of the heat shock response signaling pathway (AID 743210; active = well fitted activation curve with a large enough effect in the signal ratio in the repeat runs, with a control signal flat, not every such curve was filed as active; the % refers to the signal ratio;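 also: HeLa cells with beta-lactamase reporter driven by heat shock elements; series mostly up to about 63 µM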)
How it was run: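 Following overnight attachment, HSE-bla HeLa cells received test compounds for 5 h at 37 C; beta-lactamase activity was then detected via FRET substrate fluorescence.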

[15] = target: Estrogen receptor (Homo sapiens) (UniProt P03372); experiment: qHTS assay to identify small molecule agonists of the estrogen receptor alpha (ER-alpha) signaling pathway (AID 743075; calls by dose curve; also: potency is read from the fitted curve at half-maximal effect)
Chain of Estrogen receptor (Homo sapiens) (P03372 whole entry, looked up): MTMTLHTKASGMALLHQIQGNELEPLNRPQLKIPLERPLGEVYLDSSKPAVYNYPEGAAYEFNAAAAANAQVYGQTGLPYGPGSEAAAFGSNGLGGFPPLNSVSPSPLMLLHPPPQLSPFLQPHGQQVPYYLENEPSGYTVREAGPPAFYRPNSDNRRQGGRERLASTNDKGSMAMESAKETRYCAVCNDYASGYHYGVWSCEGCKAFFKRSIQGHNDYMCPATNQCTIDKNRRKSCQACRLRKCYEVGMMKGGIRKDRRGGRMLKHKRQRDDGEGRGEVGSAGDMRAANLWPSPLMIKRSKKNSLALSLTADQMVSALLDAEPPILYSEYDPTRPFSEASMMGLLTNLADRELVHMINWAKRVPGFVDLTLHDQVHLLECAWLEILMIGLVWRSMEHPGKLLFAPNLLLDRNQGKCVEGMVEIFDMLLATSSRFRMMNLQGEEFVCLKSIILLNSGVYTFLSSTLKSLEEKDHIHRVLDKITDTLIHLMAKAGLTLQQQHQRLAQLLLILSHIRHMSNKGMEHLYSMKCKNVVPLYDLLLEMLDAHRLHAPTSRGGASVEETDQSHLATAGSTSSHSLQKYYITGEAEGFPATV

[16] = target: Aryl hydrocarbon receptor (Homo sapiens) (UniProt P35869); experiment: qHTS assay to identify small molecule that activate the aryl hydrocarbon receptor (AhR) signaling pathway (AID 743085); also: nearly all actives have a fitted effect of over 15% in size; also: potency is read from the fitted curve at half-maximal effect;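 as to activation: HG2L7.5c1 human HepG2 liver cells with stably integrated DRE-driven firefly reporter; series mostly up to about 70 µM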
Chain of Aryl hydrocarbon receptor (Homo sapiens) (P35869 whole entry, looked up): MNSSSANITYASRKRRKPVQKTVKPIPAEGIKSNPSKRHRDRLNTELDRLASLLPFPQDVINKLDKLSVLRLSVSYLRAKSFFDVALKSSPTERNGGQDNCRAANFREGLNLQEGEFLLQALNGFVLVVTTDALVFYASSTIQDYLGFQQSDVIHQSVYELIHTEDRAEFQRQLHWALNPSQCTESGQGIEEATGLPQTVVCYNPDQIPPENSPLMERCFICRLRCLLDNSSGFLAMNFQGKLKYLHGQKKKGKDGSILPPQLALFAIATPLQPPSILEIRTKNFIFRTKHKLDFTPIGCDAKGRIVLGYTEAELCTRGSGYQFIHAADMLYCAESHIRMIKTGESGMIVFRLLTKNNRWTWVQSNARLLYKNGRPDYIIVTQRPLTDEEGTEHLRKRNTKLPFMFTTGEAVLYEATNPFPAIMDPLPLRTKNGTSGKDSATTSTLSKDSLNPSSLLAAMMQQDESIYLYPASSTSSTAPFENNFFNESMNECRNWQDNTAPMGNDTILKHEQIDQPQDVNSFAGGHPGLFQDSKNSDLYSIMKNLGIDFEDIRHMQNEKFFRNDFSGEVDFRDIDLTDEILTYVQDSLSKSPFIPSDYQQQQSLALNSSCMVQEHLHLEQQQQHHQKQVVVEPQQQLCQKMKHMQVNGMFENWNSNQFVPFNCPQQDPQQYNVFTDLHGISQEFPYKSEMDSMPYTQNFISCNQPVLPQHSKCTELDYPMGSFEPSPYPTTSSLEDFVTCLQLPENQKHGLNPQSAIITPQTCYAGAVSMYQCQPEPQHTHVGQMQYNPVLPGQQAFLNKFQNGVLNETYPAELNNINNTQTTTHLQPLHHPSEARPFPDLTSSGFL
How it was run: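 HepG2 cells (HG2L7.5c1) stably carrying a firefly luciferase reporter driven by 20 dioxin responsive elements were exposed to compound for 24 h at 37C after a 5 h settling period; luminescence rise (ONE-Glo) indicated activation.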

[17] = target: Estrogen receptor (Homo sapiens) (UniProt P03372); experiment: qHTS assay to identify small molecule agonists of the estrogen receptor alpha (ER-alpha) signaling pathway using the BG1 cell line (AID 743079); also: nearly all actives have a fitted effect of over 20% in size; also: potency is read from the fitted curve at half-maximal effect
[18] = qHTS assay to identify small molecule antagonists of the estrogen receptor alpha (ER-alpha) signaling pathway using the BG1 cell line (AID 743080; calls by dose curve;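 also: BG1 cells stimulated with 17beta-estradiol alongside compound; series mostly up to about 70 µM; nearly all actives have a fitted effect of over 25% in size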)
How it was run: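 Seeding, 24 h rest, compound transfer from DMSO, 17beta-estradiol addition, 21.5 h incubation, CellTiter-Fluor (30 min, 37 C), then ONE-Glo (30 min, room temperature): this sequence was run on BG1-Luc-4E2 reporter cells.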

[19] = target: Estrogen receptor (Homo sapiens) (UniProt P03372); experiment: qHTS assay to identify small molecule antagonists of the estrogen receptor alpha (ER-alpha) signaling pathway (AID 743069; active = well fitted curve in the direction sought with a large enough effect in the signal ratio in the repeat runs, not every such curve was filed as active; the % refers to the signal ratio)
How it was run: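 In this cell-based reporter format, GripTite HEK293 cells harbouring ER-alpha-UAS-bla were grown overnight with 2% charcoal-stripped FBS, dosed with DMSO-dissolved compounds, then challenged with 17beta-estradiol. After 18 hr at 37C, beta-lactamase activity was detected by FRET fluorescence.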

Measured: Potency

CC(C)(O)c1coc(S(=O)(=O)NC(=O)Nc2c3c(cc4c2CCC4)CCC3)c1
not listed: [15] | [16] | [17] | [18] | [19]
inactive: all other assays above

CC(=O)OCC(C)C
not listed: [1] | [2] | [3] | [4] | [16] | [17] | [18] | [19]
inactive: all other assays above

CCOC(=O)N1CCC(Nc2ccc(Cl)cc2N)CC1
inactive: [10] | [12] | [13]
active: [11] 7.5 µM

CCc1ccc(C)cc1
not listed: [1] | [15] | [17] | [18] | [19]
inactive: all other assays above

Oc1ccc2c(c1)Cc1ccccc1-2
active: [15] 24.5 µM [activator] | [17] 13.7 µM | [11] 34.4 µM
not listed: [1] | [2] | [9] | [16] | [18] | [19]
inactive: all other assays above

O=C1[C@@H]2[C@H]3CC[C@H](C3)[C@@H]2C(=O)N1CCCCN1CCN(c2ncccn2)CC1
not listed: [1] | [2] | [3] | [11] | [19]
inactive: all other assays above

O=C1c2ccccc2C(=O)c2c(O)ccc(O)c21
inactive: [3] | [4] | [9] | [13] | [14]
active: [6] 38.6 µM | [16] 7.7 µM | [11] 2.73 µM

O=S(=O)(O)CO
not listed: [1] | [13] | [15] | [16] | [17] | [18] | [19]
inactive: all other assays above

C[C@@H]1[C@H](O)[C@@H](C)/C=C/C=C\C=C\C=C\C=C\C=C\C=C\[C@H](O[C@@H]2O[C@H](C)[C@@H](O)[C@H](N)[C@@H]2O)C[C@@H]2O[C@](O)(C[C@@H](O)C[C@@H](O)[C@H](O)CC[C@@H](O)C[C@@H](O)CC(=O)O[C@H]1C)C[C@H](O)[C@H]2C(=O)O (stereo in doubt)
inactive and 34.4 µM (active): [6]
not listed: [1] | [2] | [3] | [9] | [11] | [16]
inactive: all other assays above

CCCc1nc2c(C)cc(-c3nc4ccccc4n3C)cc2n1Cc1ccc(-c2ccccc2C(=O)O)cc1
active: [11] 26.6 µM
not listed: [1] | [2] | [8] | [9] | [16] | [19]
inactive: all other assays above

Oc1cccc2[nH]ccc12
inactive: [9] | [10] | [12] | [13] | [14]

O=C(O)CCC(=O)c1ccc(-c2ccccc2)cc1
inactive: [4] | [5] | Aromatase (Homo sapiens) | [6] | [16] | [7] | [8] | [9] | [10] | [11] | [14]

C[C@H](CS)C(=O)N1CCC[C@H]1C(=O)O
not listed: [1] | [8] | [9] | [15] | [17] | [18] | [19]
inactive: all other assays above

CCCCC[C@H](O)/C=C/[C@H]1[C@H](O)CC(=O)[C@@H]1C/C=C\CCCC(=O)O
not listed: [1] | [2] | [5] | [11] | [15] | [17] | [18] | [19]
inactive: all other assays above

CCOc1ncc(F)c(=O)[nH]1
inactive: [9] | [10] | [11] | [12] | [13]

Cc1ccc(N(CC2=NCCN2)c2cccc(O)c2)cc1
not listed: [1] | [2] | [11] | [16] | [17]
inactive: all other assays above

CCCCOCCOC(=O)c1cccnc1
inactive: [9] | [10] | [11] | [12] | [13] | [14]

CCCCCc1ccco1
inactive: [3] | [4] | [5] | Aromatase (Homo sapiens) | [6] | [16] | [7] | [10]

CC[C@@H](CO)NCCN[C@@H](CC)CO
not listed: [1] | [2] | [3] | [15] | [17] | [18] | [19]
inactive: all other assays above
